Source: PubChem BioAssay
CF NFkB inh – blocks PAF-induced NF-kB reporter in cystic fibrosis cells; KKLEB NF-kB-GFP reporter, GFP fluorescence overnight; inhibition, % at 5 µM; hit rate 0.86% among 360,000; AID 588850;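 active = at least 50% inhibition at 5 µM, scaled per plate between neutral and stimulator controls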;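 note: PAF is a Pseudomonas aeruginosa culture filtrate used as stimulus; plate controls were PAF-stimulated DMSO wells for no effect and unstimulated DMSO wells for full effect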
TWEAK-Fn14 inh – inhibitors of TWEAK-Fn14 interaction signaling | TWEAK-stimulated Fn14 reporter cells, luciferase luminescence, 8 h | inhibition, % at 10 µM | hit rate 2% among 360,000 | AID 1159606; in the data active = inhibition above about 50%
Peg3 prom inh – reduces Peg3 promoter-driven luciferase expression in HeLa | HeLa PEG-Prom luciferase reporter, luminescence, overnight | inhibition, % at 20 µM | hit rate 1.7% among 360,000;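 active = inhibition of at least 50% at 20 µM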
KKLEB cytotox – counter-screen for CF NF-kB inhibitors: cytotoxicity | KKLEB CF airway cells viability, ATPlite luminescence, overnight; active compounds read low; cells stimulated with P. aeruginosa culture filtrate | activity change (cytotoxicity), % at 5 µM | hit rate 0.36% among 360,000;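 active = corrected activity change at or below -50% at 5 µM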
TROY NFkB inh – inhibitors of TROY-dependent NF-kB signaling; inhibition, % at 10 µM; hit rate 0.98% among 360,000; Q293 LMP1-TROYcd NF-kB luciferase reporter, 4 h;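 active = compounds whose plate-normalised and pattern-corrected inhibition of the luciferase reporter signal at the single screening dose is 50% or more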
HIF-2a inh – blocks HIF-2a reporter activity; AID 624352; inhibition, % at 18.8 µM; hit rate 0.72% among 360,000; 786-0 RCC cells HIF-2a reporter, luciferase luminescence, overnight;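 active = inhibition of the luminescence signal of 40% or more relative to plate controls, in a single-dose primary screen at 18.75 µM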
Mdm2 MdmX conf – Mdm2/MdmX (human) interaction inhibition, confirmed; SaOS-2 split-luciferase Mdm2/MdmX complementation, luminescence; hit rate 99% among 740; inhibition, % at 8 µM; shares compounds with HIF-2a inh;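 active = mean inhibition of the luminescence signal across two replicates at or above 26 percent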
HIF-2a inh conf – HIF-2a inhibition, single concentration confirmation. shares compounds with HIF-2a inh. 786-0 RCC cells, HIF-2a luciferase reporter luminescence, overnight. inhibition, % at 18.8 µM. hit rate 56% among 1,800. AID 651580;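 active = mean inhibition across four replicates of at least 40 percent at the single tested concentration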
HIF-1a cs – counter-screen for HIF-2a inhibitors: HIF-1a inhibition in MiaPaCa-2 cells; MiaPaCa-2 HIF-1a luciferase reporter, desferoxamine, overnight; hit rate 72% among 1,800; inhibition, % at 18.8 µM; shares compounds with HIF-2a inh;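 active = mean inhibition of the reporter signal across four replicates at the single tested dose of 50% or more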
The depositor's hits bear a star; / = not tested or not shown. Sampled rows, rich in hits. Any-hit rate of the full collection: about 4%.

SMILES	CF NFkB inh	TWEAK-Fn14 inh	Peg3 prom inh	KKLEB cytotox	TROY NFkB inh	HIF-2a inh	HIF-2a inh conf	HIF-1a cs	others
O=C(CCCN1C(=O)/C(=C\c2cccs2)SC1=S)Nc1cccnc1	-1	3	17	8	-11	24	/	/
Cc1ccc(/C=N/Nc2cccc(C(=O)O)c2)s1	-18	-18	35	10	-25	62*	59*	-73
CN(CCc1ccccn1)C(=O)CC1C(=O)NCCN1Cc1ccc(-c2ccccc2)cc1 (configuration not stated)	-9	12	-1	6	2	4	/	/
COc1cc(OC)c(OC)cc1/C=C/C(=O)c1ccc(NS(=O)(=O)c2ccc(C)cc2)cc1	2	62*	26	14	36	59*	34	50*
O=C(c1ccc2c(c1)N(Cc1ccc(F)cc1)CCS2)N1CCOCC1	18	9	2	5	-41	0	/	/
COc1ccc(C(=O)N2CCN(Cc3ccccc3)CC2)cc1[N+](=O)[O-]	-6	-2	20	-1	16	3	/	/
COc1ccc(-c2csc3ncn(-c4cccc(C)c4)c(=O)c23)cc1OC	10	-13	32	-4	-4	41*	2	2
Cc1cc(C)cc(NC(=O)CCC(=O)Nc2cc(C)on2)c1	23	-12	15	-3	1	20	/	/
O=S(=O)(c1ccccc1)c1ncc(C(F)(F)F)cc1Cl	89*	33	71*	-86*	46	96*	4	14
CCCCN(CC)CCNC(=O)c1cc2c(=O)n(CC)c3ccccc3c2s1	-17	-19	34	2	8	7	/	/
Cc1ccc2c(=O)n3c(nc2c1)C(Cc1ccccc1)NC(=O)c1cccnc1-3 (configuration not stated)	-7	-14	9	4	-13	6	/	/
COc1ccc(C(C)=O)cc1CSc1nnc(-c2ccc(Cl)cc2)n1-c1ccccc1	20	-15	29	2	-20	41*	16	27
COc1ccccc1NC(=O)C1CCCN1C(=O)NC1CCCCC1 (configuration not stated)	2	37	-1	8	-7	15	/	/
COc1cccc(Nc2nc(C(C)N)cs2)n1 (configuration not stated)	-28	-8	6	14	-1	10	/	/
CN(C)c1nc(C=C(C#N)C#N)c(Cl)n1-c1ccc(F)cc1	86*	72*	110*	-96*	16	91*	92*	92*
O=C(OCn1ncc(Cl)c(Cl)c1=O)c1cccc(C(F)(F)F)c1	78*	98*	104*	-38	28	93*	97*	105*	Mdm2 MdmX conf=103*
CN(C(=O)/C=C/c1ccc([N+](=O)[O-])s1)c1ccccc1	14	41	6	16	-16	62*	61*	90*
CCCCn1c(N)c(N(CCC(C)C)C(=O)c2cc(CC)c(C)s2)c(=O)[nH]c1=O	15	-2	1	4	-22	10	/	/
Cc1ccc(C(=O)N/C(=C\c2ccc(-c3ccc(Br)cc3)o2)C(=O)NCCCN(C)C)cc1	15	-279	109*	-19	-24	33	/	/	Mdm2 MdmX conf=103*
O=C(Nc1ccc(F)cc1)Nc1nnc(Cc2ccccc2)s1	2	-15	10	18	8	-19	/	/
CCOc1ccccc1C(=O)Nc1ccc(C(=O)c2ccccc2)cc1	2	-24	-66	12	-11	-118	/	/
O=C1c2ccccc2C(=O)c2c1oc(C(F)(F)F)c2C(=O)c1ccccc1	90*	74*	94*	-82*	55*	23	/	/	Mdm2 MdmX conf=94*
O=C(Nc1ccc(Nc2ccccc2)cc1)c1ccc(Cl)c([N+](=O)[O-])c1	-17	-8	-27	10	22	2	/	/
COc1ccc(C2=C(C=Nc3c(C)n(C)n(-c4ccccc4)c3=O)C(c3ccccc3C)c3ccccc3O2)cc1OC (configuration not stated)	-2	-15	18	-4	11	6	/	/
